Assay outcomes from PubChem.
Nrf2 block: Nrf2 qHTS screen for inhibitors; A549 ARE-Fluc reporter, luciferase luminescence, 18-24 h; Potency, µM (series often up to 46 µM), hits mostly inhibitors; hit rate 2.1% among 360,000; note: nearly all actives have a fitted effect of over 60% in size
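In this cell-based qHTS, ARE-driven firefly luciferase in A549 cells reports Nrf2 activity; the luminescent signal after BugLite lysis is the measured value, with a prior CellTiter-Fluor read for cell health.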
A549 tox: Nrf2 qHTS screen for inhibitors: counterscreen for cytotoxicity; A549 ARE-Fluc cells, CellTiter-Fluor viability, 18-24 h; Potency, µM (titrated, usually from 46 µM), most hits filed as inhibitors; hit rate 0.16% among 390,000; AID 504648, 2011
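Cytotoxicity counterscreen: CellTiter-Fluor fluorescence was measured in A549 ARE_Fluc cells after 18-24 h of compound exposure in a concentration series. The subsequent BugLite luminescent read reports ARE-luciferase activity.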
Nrf2 ARE act: qHTS of Nrf2 Activators. hit rate 0.31% among 410,000. AREc32 ARE-luciferase reporter (MCF7-derived line), luminescence, 24 h. AID 624171, 2012. Potency, µM (series often up to 46.1 µM), hits mostly activators; note: nearly all actives have a fitted effect of over 65% in size
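Quantitative high-throughput format: AREc32 reporter cells, 1000 per well, received compound by pin transfer and were incubated 24 hr at 37 deg C, 5% CO2, before Steady-Glo luminescence detection.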
S2 tox: Viability Counterscreen for Primary qHTS for Inhibitors of ATXN expression; S2 cells (HEK-293 line with an ATXN2-luciferase reporter) viability, CellTiter-Fluor protease fluorescence, 24 h; Potency, µM (titrated, usually from 56.7 µM), actives largely listed as cytotoxic; hit rate 0.49% among 400,000; AID 651635, 2014; note: nearly all actives have a fitted effect of over 40% in size
ATXN2 expr inh: Primary qHTS for Inhibitors of ATXN expression; hit rate 0.72% among 360,000; HEK-293 ATXN2-luciferase reporter, luminescence, 24 h; Potency, µM (top dose mostly 57 µM), hits mostly inhibitors; note: nearly all actives have a fitted effect of over 55% in size
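ATXN2-luciferase reporter cells (luciferase flanked by upstream and downstream ATXN2 gene portions) were treated 24 h at 37 °C with compounds at up to 57 uM. SteadyGlo luminescence gave expression; GF-AFC fluorescence gave viability.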
Of the large screens only hits and unclear results are named; the others gave an inactive call. Sampled rows, rich in hits. Any-hit rate of the full collection: about 2.9%. Calls come from the whole dose curve; as a rule, active = well fitted curve in the direction sought with a large enough effect; inconclusive = small, poorly fitted or top-dose-only effect, or another doubt; inactive = no such curve, though single readings can be large; an effect the other way counts as inactive or inconclusive.

COc1ccccc1C1C=C(c2ccccc2)Nc2nnnn21 (stereo unspecified)	Nrf2 block inconclusive
Cc1ccc(CSCC(=O)N2CCCC2)cc1	none
COc1ccc(Cl)c(Cn2c(NCc3ccco3)nc3c2c(=O)n(C)c(=O)n3C)c1	Nrf2 block inconclusive
CSc1cccc(NC(=O)C2CCN(S(=O)(=O)c3ccc(F)cc3)CC2)c1	Nrf2 block 15µM, S2 tox inconclusive
COc1ccc(NC(=O)C(C)Sc2cc(-c3ccccc3)nc(C)n2)cc1Cl (stereo unspecified)	Nrf2 block 20.6µM, A549 tox inconclusive (no result: S2 tox, ATXN2 expr inh)
CCN(Cc1nc2ccccc2c(=O)[nH]1)C(=O)c1cccc(S(=O)(=O)N2CCc3ccccc32)c1	Nrf2 block inconclusive
CCCCC(=O)N/N=C/c1ccc(Sc2cccc3cccnc23)o1	Nrf2 block inconclusive
S=C(Nc1ccc(Cl)c(Cl)c1)N1CCN(c2ccccn2)CC1	none
CC(NC(=O)C1CC1)C(c1cccs1)N1CCOCC1 (stereo unspecified)	none
Cc1cccc(S(=O)(=O)Nc2cccc3c2C(=O)c2ccccc2-3)c1	Nrf2 block 18µM
O=C(Cn1cnnn1)Nc1cccc(S(=O)(=O)N2CCCCC2)c1	none
O=C(CSc1n[nH]c(-c2ccccn2)n1)Nc1ccc(Cl)cc1	ATXN2 expr inh 20µM
NS(=O)(=O)c1cccc(NC(=O)c2cc(=O)c3ccccc3o2)c1	Nrf2 ARE act 12.6µM
CC(C)(C)CC(C)(C)NC(=O)CSCC(=O)Nc1ccc2ccccc2c1	Nrf2 block 16.4µM, A549 tox inconclusive
N/C(=N\OC(=O)c1ccc(F)cc1)c1ccccc1	Nrf2 block inconclusive, Nrf2 ARE act inconclusive
COc1cc(C(O)P(=O)(OC(C)C)OC(C)C)cc(OC)c1OC (stereo unspecified)	none
O=C(CN(c1cccc(C(F)(F)F)c1)S(=O)(=O)c1ccccc1)Nc1cccc(Cl)c1	A549 tox inconclusive, S2 tox inconclusive, ATXN2 expr inh inconclusive (no result: Nrf2 block)
O=C(NC(=S)Nc1nc2c(s1)CCCC2)c1ccccc1	Nrf2 block inconclusive, Nrf2 ARE act 2.51µM
COc1ccccc1Nc1nn2c(=O)c3ccc(C(=O)NCCCOC(C)C)cc3nc2s1	none
N/C(=N\N=Cc1ccc2c(c1)OCO2)NN=Cc1ccc2c(c1)OCO2	S2 tox 29.9µM
CSc1cccc(NC(=O)C2CCN(S(=O)(=O)c3ccc4c(c3)NC(=O)CO4)CC2)c1	Nrf2 block 23µM, ATXN2 expr inh inconclusive
COc1ccccc1NC(=O)C(=O)N/N=C/c1ccc([N+](=O)[O-])s1	none
CNc1ccc(Br)cc(C(=O)/C=C/c2cccc(OC)c2OC)c1=O	none (no result: S2 tox, ATXN2 expr inh)
Cn1c(=O)c([N+](=O)[O-])c(Cl)c2ccccc21	Nrf2 block inconclusive, A549 tox 21µM, ATXN2 expr inh inconclusive (no result: S2 tox)
O=C1CN(C(=O)CSc2nc(-c3ccc(Cl)cc3)cs2)c2ccccc2N1	Nrf2 block 23.1µM (no result: ATXN2 expr inh)
Cc1ccc(CCNC(=O)C2CCN(Cc3nc(-c4ccccc4C)oc3C)CC2)cc1	none
Cc1ccc(-n2c(Cc3ccccc3)n[nH]c2=S)c(C)c1	Nrf2 block 13µM
Cc1nc2c(C(=O)NCCC(C)C)c[nH]n2c(=O)c1Cc1ccccc1F	ATXN2 expr inh inconclusive
CC(=O)Nc1cc(-c2cccc(C(=O)NCCN(C)C)c2)cn2c(-c3cccc(C(F)(F)F)c3)cnc12	S2 tox 31.6µM (no result: Nrf2 block, A549 tox)
COc1ccc(N2C(=O)CC(c3ccccc3)CC2=O)cc1	none
COc1ccc(OC)c(S(=O)(=O)N2CCC3(CC2)OCCN3S(=O)(=O)c2ccccc2)c1	none
Cc1cc(/C=N/n2c(COc3ccccc3C)nc3ccccc3c2=O)c(O)c([N+](=O)[O-])c1	Nrf2 block 8.2µM, A549 tox inconclusive, S2 tox inconclusive, ATXN2 expr inh inconclusive
Cc1ccc(N2CC(C(=O)N3CCC(c4nc5ccccc5[nH]4)CC3)CC2=O)cc1C (stereo unspecified)	A549 tox inconclusive
CSCCOC(=O)C1=C(C)NC(=O)NC1c1ccc2c(c1)OCO2 (stereo unspecified)	none
COc1ccc(CNC(=O)c2cc(=O)c3ccccc3o2)cc1	Nrf2 block 13µM
CC12CCCCC1(O)[N+](=O)C1=C(CCCC1)N2[O-] (stereo unspecified)	none
O=C(NCCc1csc(-c2ccc(C(F)(F)F)cc2)n1)c1ccc(F)c(F)c1	S2 tox inconclusive, ATXN2 expr inh 20µM (no result: Nrf2 block)
CC(C)CC(=O)NC(NC(=S)Nc1cccc2cccnc12)C(Cl)(Cl)Cl (stereo unspecified)	Nrf2 block 20.6µM
FC(F)(F)c1cccc(N2CCN(C(=S)NCC3CCCO3)CC2)c1 (stereo unspecified)	Nrf2 block 13µM, A549 tox inconclusive
COc1c(O)ccc(/C=N/NC(=O)c2ccc3c(c2)OCCO3)c1[N+](=O)[O-]	Nrf2 block 5.2µM
CC(=O)N1c2ccc(Cl)cc2C2OCCC2C1c1ccco1 (stereo unspecified)	none
CC(C)Cc1ccc(S(=O)(=O)N2CCC(c3ccncc3)CC2)cc1	S2 tox inconclusive, ATXN2 expr inh 16µM (no result: Nrf2 block)
Cc1ccc(/C(N)=N/OC(=O)c2cccc(F)c2)cc1	Nrf2 ARE act 11µM (no result: Nrf2 block)
NC1=NC(c2ccccc2C(F)(F)F)N(c2ccc(F)c(Cl)c2)C(N)=N1 (stereo unspecified)	none
O=C(Nc1nc(-c2cccs2)cs1)c1ccc(S(=O)(=O)N2CCCCC2)cc1	Nrf2 block 20.6µM
O=C(NC(c1ccccc1)c1cnccn1)C1CCN(CCOc2ccc(Cl)cc2Cl)CC1 (stereo unspecified)	S2 tox 12.6µM, ATXN2 expr inh inconclusive (no result: Nrf2 block, A549 tox)
COc1cc(/C=C2\SC(=Nc3ccccc3)N(CCc3c[nH]c4ccccc34)C2=O)ccc1OC(C)C(=O)O (stereo unspecified)	none
COc1ccc(Br)cc1/C=C/C(=O)c1ccc(NC(C)=O)cc1	Nrf2 block 5.2µM, A549 tox 8.2µM, Nrf2 ARE act inconclusive, S2 tox inconclusive, ATXN2 expr inh 22µM
O=C(COC(=O)c1ccc(O)cc1)Nc1ccc(N2CCCCC2)cc1	none
Cc1ccc(S(=O)(=O)N2[C@@H](c3ccc(Br)cc3)C(C(=O)O)=CC[C@H]2c2cccc(Cl)c2)cc1	Nrf2 block inconclusive
CC(C)(C)c1ccc(C(=O)NCC2CCCN2S(=O)(=O)c2ccccc2)cc1 (stereo unspecified)	Nrf2 block 21µM
O=C(COc1ccc(Cl)cc1)c1ccc(O)cc1O	Nrf2 block 7.3µM
Cc1ccc(CNC(=O)c2ccc3c(=O)c(O)c(-c4ccc(C)cc4)[nH]c3c2)cc1	Nrf2 block 20.6µM, A549 tox inconclusive (no result: S2 tox)
COc1ccc(-n2cc(C(=O)NCc3cccc(OC)c3)c3ccccc3c2=O)cc1	none (no result: S2 tox, ATXN2 expr inh)
CC(C)(C)NC(=O)NC(=O)CN1CCCCC1	none
S=C(Nc1ccc(Cl)cc1)c1nc2ccccc2s1	none (no result: Nrf2 block)
CN(C(=O)c1ccco1)c1nnc(-c2ccc(F)cc2)s1	Nrf2 ARE act 7.1µM
